About 79,000 compounds went through this panel and 15% of them were active in at least one assay; those are over-represented in the sample as a whole. Values without a mark were called inactive. The source made the active and inactive calls. No stated cut-off is given here; in the data, active means growth inhibition above about 70%; inactive means the rest.
Columns and labels:
[1] = NCI Yeast Anticancer Drug Screen. Data for the rad52 strain (AID 147);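 further: 0% = growth of vehicle-treated control cultures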; settings: S. cerevisiae rad52 mutant growth inhibition, hits give high values
Outline: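 Genetically altered yeast (DNA damage repair defect) treated with compound; inhibition calculated relative to vehicle.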

[2] = NCI Yeast Anticancer Drug Screen. Data for the wt1 strain (AID 149);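 further: 0% = growth of vehicle-treated wt1 cultures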; settings: S. cerevisiae wt1 strain (SPY 50644) growth inhibition, hits give high values
Outline: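 Yeast wt1 strain exposed to compounds; growth inhibition measured relative to vehicle-treated controls.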

[3] = NCI Yeast Anticancer Drug Screen. Data for the rad50EPP+ strain (AID 151);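 further: 0% = growth of vehicle-treated control cultures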; settings: S. cerevisiae rad50 mutant strain, hits give high values
Outline: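 Strain rad50EPP+; compound exposure; % growth inhibition vs vehicle.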

[4] = NCI Yeast Anticancer Drug Screen. Data for the mgt1 strain (AID 153); settings: S. cerevisiae mgt1 mutant growth inhibition, hits give high values
Outline: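 Read-out: yeast growth inhibition vs vehicle control. Strain mgt1, drawn from a panel altered in DNA damage repair or cell cycle control.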

[5] = NCI Yeast Anticancer Drug Screen. Data for the rad50 strain (AID 155);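 further: 0% = growth of vehicle-only cultures of the same strain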; settings: S. cerevisiae rad50 strain growth inhibition, hits give high values
Outline: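 Yeast carrying a defined DNA repair defect were exposed to test compounds, and growth was compared with vehicle-treated controls to give percent inhibition.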

[6] = NCI Yeast Anticancer Drug Screen. Data for the mec2-1 strain (AID 157); settings: S. cerevisiae mec2-1 strain, hits give high values
Outline: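 Cells of the genetically defined mec2-1 yeast strain are incubated with test compound. Inhibition of growth is calculated against vehicle-treated controls.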

[7] = NCI Yeast Anticancer Drug Screen. Data for the sgs1 mgt1 strain (AID 161);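 further: 0% = growth of cultures given vehicle only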; settings: S. cerevisiae sgs1 mgt1 strain, hits give high values
Outline: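 Read-out: growth inhibition vs vehicle controls. Cells: mutant yeast strain deficient in DNA damage repair.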

[8] = NCI Yeast Anticancer Drug Screen. Data for the CLN2oe strain (AID 163);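 further: 0% = growth of vehicle-only control cultures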; settings: S. cerevisiae CLN2oe strain, hits give high values
Outline: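 Strain altered in cell-cycle control, incubated with compound; growth compared to solvent-treated controls.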

[9] = NCI Yeast Anticancer Drug Screen. Data for the cln2 rad14 strain (AID 165);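 further: 0% = growth equal to vehicle treated cultures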; settings: S. cerevisiae cln2 rad14 strain, hits give high values
Outline: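 The screen exposed genetically defined yeast (cln2 rad14) to test compounds and scored growth inhibition relative to vehicle-treated controls.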

[10] = NCI Yeast Anticancer Drug Screen. Data for the bub3 strain (AID 167); settings: S. cerevisiae bub3 mutant strain, hits give high values
Outline: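 Compounds were applied to a genetically altered yeast strain carrying a cell-cycle control defect. Growth inhibition was scored against vehicle-treated controls.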

[11] = NCI Yeast Anticancer Drug Screen. Data for the wt2 strain (AID 169);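 further: 0% = growth of vehicle-treated yeast cultures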; settings: S. cerevisiae wt2 strain growth inhibition, hits give high values
Outline: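 Steps: yeast strain treated with compound; growth recorded; inhibition calculated relative to cultures given vehicle alone.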

[12] = NCI Yeast Anticancer Drug Screen. Data for the mlh1 strain (AID 171);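 further: 0% = growth of vehicle-treated control cultures of the same strain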; settings: S. cerevisiae mlh1 strain growth inhibition, hits give high values
Outline: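 Yeast screen: mutant strain plus compound, growth scored against vehicle control wells.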

[13] = NCI Yeast Anticancer Drug Screen. Data for the sgs1 strain (AID 173);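 further: 0% = growth of vehicle-only control cultures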; settings: S. cerevisiae sgs1 mutant, hits give high values
Outline: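 Inhibition of yeast growth served as the measure. The mutant strain was treated with each compound, and growth was normalised to cultures receiving vehicle alone.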

[14] = NCI Yeast Anticancer Drug Screen. Data for the mlh1 rad18 strain (AID 175); settings: S. cerevisiae mlh1 rad18 strain growth inhibition, hits give high values
Outline: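 Compound-treated yeast growth, normalised to vehicle controls. Strain bears defined DNA repair mutations.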

[15] = NCI Yeast Anticancer Drug Screen. Data for the rad18 strain (AID 177); settings: S. cerevisiae rad18 mutant growth inhibition, hits give high values
Outline: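 Inhibition values reflect reduced yeast growth compared with vehicle-treated controls, using a strain engineered with a DNA damage repair defect.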

[16] = NCI Yeast Anticancer Drug Screen. Data for the rad14 strain (AID 159);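 further: 0% = growth of vehicle-treated control cultures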; settings: S. cerevisiae rad14 strain growth inhibition, hits give high values
Outline: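 Yeast cells carrying a defined DNA-repair defect were exposed to compounds, and growth inhibition was calculated relative to vehicle-treated control cultures.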

[17] = at 5.0 µM (retest, dose inferred, filed as 0.5)
[18] = at 50.0 µM (retest, dose inferred, filed as 5.0)

SMILES: O=C(NCCCCCCCN1CCCCCCC1)C(C1CCCCC1)C1CCCCC1
- growth inhibition ([1]; at 1.2 µM): 40%
- growth inhibition ([1]; at 3.7 µM): 52%
- growth inhibition ([1]; at 11.0 µM): 89% (active)
- growth inhibition ([1]; at 33.0 µM): 98% (active)
- growth inhibition ([1]; at 100.0 µM): 99% (active)
- growth inhibition ([2]; at 1.2 µM): 18%
- growth inhibition ([2]; at 3.7 µM): 26%
- growth inhibition ([2]; at 11.0 µM): 61%
- growth inhibition ([2]; at 33.0 µM): 97% (active)
- growth inhibition ([2]; at 100.0 µM): 98% (active)
- growth inhibition ([3]; at 1.2 µM): 0%
- growth inhibition ([3]; at 3.7 µM): -1%
- growth inhibition ([3]; at 11.0 µM): 4%
- growth inhibition ([3]; at 33.0 µM): 16%
- growth inhibition ([3]; at 100.0 µM): 41%
- growth inhibition ([4]; at 1.2 µM): 64%
- growth inhibition ([4]; at 3.7 µM): 83% (active)
- growth inhibition ([4]; at 11.0 µM): 97% (active)
- growth inhibition ([4]; at 33.0 µM): 98% (active)
- growth inhibition ([4]; at 100.0 µM): 99% (active)
- growth inhibition ([5]; at 1.2 µM): 41%
- growth inhibition ([5]; at 3.7 µM): 45%
- growth inhibition [5, 17]: 35%
- growth inhibition ([5]; at 11.0 µM): 81% (active)
- growth inhibition ([5]; at 33.0 µM): 98% (active)
- growth inhibition [5, 18]: 99% (active)
- growth inhibition ([5]; at 50.0 µM): 99.3% (active)
- growth inhibition ([5]; at 100.0 µM): 98% (active)
- growth inhibition ([6]; at 1.2 µM): 43%
- growth inhibition ([6]; at 3.7 µM): 39%
- growth inhibition [6, 17]: 29%
- growth inhibition ([6]; at 11.0 µM): 85% (active)
- growth inhibition ([6]; at 33.0 µM): 98% (active)
- growth inhibition [6, 18]: 97% (active)
- growth inhibition ([6]; at 50.0 µM): 94.2% (active)
- growth inhibition ([6]; at 100.0 µM): 99% (active)
- growth inhibition [7, 17]: 36%
- growth inhibition [7, 18]: 98% (active)
- growth inhibition ([7]; at 50.0 µM): 99% (active)
- growth inhibition ([8]; at 1.2 µM): 53%
- growth inhibition ([8]; at 3.7 µM): 65%
- growth inhibition ([8]; at 11.0 µM): 92% (active)
- growth inhibition ([8]; at 33.0 µM): 97% (active)
- growth inhibition ([8]; at 100.0 µM): 98% (active)
- growth inhibition [9, 17]: 62%
- growth inhibition [9, 18]: 98% (active)
- growth inhibition ([9]; at 50.0 µM): 96.5% (active)
- growth inhibition ([10]; at 1.2 µM): 65%
- growth inhibition ([10]; at 3.7 µM): 66%
- growth inhibition [10, 17]: 27%
- growth inhibition ([10]; at 11.0 µM): 95% (active)
- growth inhibition ([10]; at 33.0 µM): 97% (active)
- growth inhibition [10, 18]: 99% (active)
- growth inhibition ([10]; at 50.0 µM): 99% (active)
- growth inhibition ([10]; at 100.0 µM): 98% (active)
- growth inhibition ([11]; at 1.2 µM): 37%
- growth inhibition ([11]; at 3.7 µM): 56%
- growth inhibition ([11]; at 11.0 µM): 95% (active)
- growth inhibition ([11]; at 33.0 µM): 98% (active)
- growth inhibition ([11]; at 100.0 µM): 99% (active)
- growth inhibition ([12]; at 1.2 µM): 44%
- growth inhibition ([12]; at 3.7 µM): 48%
- growth inhibition ([12]; at 11.0 µM): 95% (active)
- growth inhibition ([12]; at 33.0 µM): 98% (active)
- growth inhibition ([12]; at 100.0 µM): 99% (active)
- growth inhibition ([13]; at 1.2 µM): 59%
- growth inhibition ([13]; at 3.7 µM): 67%
- growth inhibition ([13]; at 11.0 µM): 95% (active)
- growth inhibition ([13]; at 33.0 µM): 98% (active)
- growth inhibition ([13]; at 100.0 µM): 99% (active)
- growth inhibition [14, 17]: 17%
- growth inhibition [14, 18]: 98% (active)
- growth inhibition ([14]; at 50.0 µM): 99.2% (active)
- growth inhibition ([15]; at 1.2 µM): 51%
- growth inhibition ([15]; at 3.7 µM): 64%
- growth inhibition ([15]; at 11.0 µM): 92% (active)
- growth inhibition ([15]; at 33.0 µM): 97% (active)
- growth inhibition ([15]; at 100.0 µM): 98% (active)

SMILES: Cc1[nH]c2ccccc2c1C(c1ccc(N)cc1)c1c(C)[nH]c2ccccc12
- growth inhibition ([1]; at 1.2 µM): 3%
- growth inhibition ([1]; at 3.7 µM): 3%
- growth inhibition ([1]; at 11.0 µM): -6%
- growth inhibition ([1]; at 33.0 µM): -1%
- growth inhibition ([1]; at 100.0 µM): 41%
- growth inhibition ([2]; at 1.2 µM): -2%
- growth inhibition ([2]; at 3.7 µM): -1%
- growth inhibition ([2]; at 11.0 µM): -2%
- growth inhibition ([2]; at 33.0 µM): -1%
- growth inhibition ([2]; at 100.0 µM): 45%
- growth inhibition ([3]; at 1.2 µM): 4%
- growth inhibition ([3]; at 3.7 µM): -4%
- growth inhibition ([3]; at 11.0 µM): -4%
- growth inhibition ([3]; at 33.0 µM): -2%
- growth inhibition ([3]; at 100.0 µM): -8%
- growth inhibition ([4]; at 1.2 µM): -3%
- growth inhibition ([4]; at 3.7 µM): 0%
- growth inhibition ([4]; at 11.0 µM): 0%
- growth inhibition ([4]; at 33.0 µM): 0%
- growth inhibition ([4]; at 100.0 µM): 48%
- growth inhibition ([5]; at 1.2 µM): 6%
- growth inhibition ([5]; at 3.7 µM): 3%
- growth inhibition [5, 17]: 0%
- growth inhibition ([5]; at 11.0 µM): -5%
- growth inhibition ([5]; at 33.0 µM): 1%
- growth inhibition [5, 18]: 90% (active)
- growth inhibition ([5]; at 50.0 µM): 95.3% (active)
- growth inhibition ([5]; at 100.0 µM): 40%
- growth inhibition ([6]; at 1.2 µM): -1%
- growth inhibition ([6]; at 3.7 µM): -1%
- growth inhibition [6, 17]: 4%
- growth inhibition ([6]; at 11.0 µM): -1%
- growth inhibition ([6]; at 33.0 µM): -1%
- growth inhibition [6, 18]: 94% (active)
- growth inhibition ([6]; at 50.0 µM): 96.4% (active)
- growth inhibition ([6]; at 100.0 µM): 45%
- growth inhibition ([16]; at 1.2 µM): 5%
- growth inhibition ([16]; at 3.7 µM): 0%
- growth inhibition ([16]; at 11.0 µM): 0%
- growth inhibition ([16]; at 33.0 µM): 6%
- growth inhibition ([16]; at 100.0 µM): 50%
- growth inhibition [7, 17]: 8%
- growth inhibition [7, 18]: 96% (active)
- growth inhibition ([7]; at 50.0 µM): 98.2% (active)
- growth inhibition [9, 17]: 4%
- growth inhibition [9, 18]: 45%
- growth inhibition ([9]; at 50.0 µM): 39%
- growth inhibition ([10]; at 1.2 µM): -3%
- growth inhibition ([10]; at 3.7 µM): -3%
- growth inhibition [10, 17]: 0%
- growth inhibition ([10]; at 11.0 µM): -6%
- growth inhibition ([10]; at 33.0 µM): -5%
- growth inhibition [10, 18]: 85% (active)
- growth inhibition ([10]; at 50.0 µM): 98.4% (active)
- growth inhibition ([10]; at 100.0 µM): 38%
- growth inhibition ([11]; at 1.2 µM): -2%
- growth inhibition ([11]; at 3.7 µM): -11%
- growth inhibition ([11]; at 11.0 µM): -10%
- growth inhibition ([11]; at 33.0 µM): -1%
- growth inhibition ([11]; at 100.0 µM): 47%
- growth inhibition ([12]; at 1.2 µM): 1%
- growth inhibition ([12]; at 3.7 µM): -1%
- growth inhibition ([12]; at 11.0 µM): -2%
- growth inhibition ([12]; at 33.0 µM): 0%
- growth inhibition ([12]; at 100.0 µM): 50%
- growth inhibition [14, 17]: 6%
- growth inhibition [14, 18]: 96% (active)
- growth inhibition ([14]; at 50.0 µM): 98.5% (active)
- growth inhibition ([15]; at 1.2 µM): 4%
- growth inhibition ([15]; at 3.7 µM): 4%
- growth inhibition ([15]; at 11.0 µM): -1%
- growth inhibition ([15]; at 33.0 µM): 0%
- growth inhibition ([15]; at 100.0 µM): 47%

From PubChem BioAssay (NCI)
